# Assay results taken from PubChem BioAssay AID504466 (National Center for Advancing Translational Sciences (NCATS), 2011).
# Among all 330,000 compounds or so, about 4,200 (1.3%) were called active. Not shown: some 6% with an inconclusive outcome. For the sample, actives were picked, then their nearest neighbours and some compounds at random. Values without a mark were called inactive. Calls come from the whole dose curve; as a rule, active = well fitted activation curve with a large enough effect; inconclusive = small, poorly fitted or top-dose-only effect; inactive = no such curve, though single readings can be large or run the other way.
# Assay: qHTS screen for small molecules that induce genotoxicity in human embryonic kidney (HEK293T) cells expressing luciferase-tagged ELG1; note: nearly all actives have a fitted effect of over 60% in size; for activity change, positive = activation: % of control where 0% means no effect
# Settings: HEK293T ELG1-luciferase reporter, luminescence, 16 h; series mostly up to 46 µM; activity change, positive = activation: at the top concentration
# Method in brief: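 16 hr compound incubation (37 °C, 5% CO2) of HEK293T cells carrying luciferase-tagged ELG1; luciferase then measured by ONE-Glo luminescence after 30 min at RT.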
# Potency is the fitted concentration of half-maximal effect.
Compound,"activity change, positive = activation",Potency
O=C(COC(=O)c1ccccc1C(=O)c1ccccc1)c1ccco1,-0.249%,
O=C(Nc1cc(S(=O)(=O)N2CCCCC2)ccc1Cl)C1COc2ccccc2O1 (configuration not stated),-5.67%,
COc1ccc2nc3n(c(=O)c2c1)-c1ccc(Cl)cc1C(=O)NC3Cc1ccccc1 (configuration not stated),1.76%,
CCCCOc1ccc(-c2ncc(C(=O)OCC)c(N)n2)cc1,,10.3 µM (active)
O=C(CNC(=O)c1ccc2ccccc2c1)Nc1ncccc1O,16.9%,
COC(=O)CSc1nc(C)c2ccc(OC)cc2n1,-1.32%,
O=C(Nn1cnc2ccccc2c1=O)c1ccccc1,2.68%,
CC(=O)Nc1ccc(/C=N/NC(=O)c2cccs2)cc1,,16.4 µM (active)
COc1ccc(C2=NN(c3nc4ccccc4s3)C(=O)C2)cc1,-0.0195%,
C/C(=N\NC(=O)Cc1ccc(F)cc1)c1ccc(F)cc1,-0.933%,
Cc1ccc(-c2cn(S(=O)(=O)c3cccc([N+](=O)[O-])c3)nc2N)cc1,-4.12%,
O=C(CSC(=S)N1CCOCC1)c1ccccc1,,2.06 µM (active)
O=C(CN1C(=O)NC2(CCCCCC2)C1=O)NCc1ccc(F)cc1,-1.42%,
CC(Sc1ncnc2c1cnn2-c1ccccc1)C(=O)Nc1ccc(N2CCOCC2)cc1 (configuration not stated),4.63%,
CC(C)COc1ccc(C(=O)NNC(=O)CCC(=O)c2cccs2)cc1,1.16%,
Cc1ccc2nc(-c3ccc(NC(=O)CN(C)S(=O)(=O)c4ccccc4)cc3)sc2c1,,5.8 µM (active)
Cc1ccc(Nc2nc(N3CCOCC3)nc(N3CCOCC3)n2)cc1Cl,0.349% [at 9.26 µM],
Cc1ccc(C(=O)Oc2coc(CSc3nnc(NC(=O)c4cccs4)s3)cc2=O)cc1C,-3.29%,
COc1ccc(S(=O)(=O)N2CCOCC2)cc1NC(=O)CSc1nnc(NC2CC2)s1,-2.72%,
CCN(C(=O)COC(=O)c1ccccc1O)c1cccc2ccccc12,-3.96%,
O=C(CSC(=S)N1CCOCC1)c1cc(Br)cc(Br)c1O,0.304%,

Compound,"activity change, positive = activation",Potency
CC(C)C(=O)NCc1cc(-c2ccc(Cl)cc2)no1,7.48%,
COc1ccc(-n2cnc3cc(NCc4ccco4)ccc32)cc1,,20.6 µM (active)
CCOC(=O)N1CCN(C(=O)COc2ccc3oc4c(c3c2)CCCC4)CC1,6.35%,
COc1ccc(CNC(=O)COC(=O)c2sccc2C)cc1OC,-0.24%,
Cc1ccc(C(=O)COc2cccc(NC(=O)c3ccco3)c2)cc1,3.01%,
CC(C)(C)OC(=O)C[C@@H]1C/C=C\C[C@H](CC(=O)N[C@@H](CO)Cc2ccccc2)C(=O)N[C@H](Cc2ccccc2)COC1=O,-0.52%,
O=C1C=CN2CCCC2CC1 (configuration not stated),0.906%,
Cc1ccc(C2(C)NC(=O)N(CC(=O)N3CC(=O)Nc4ccccc43)C2=O)cc1 (configuration not stated),0.0242%,
Cc1noc(C)c1S(=O)(=O)N(C)C[C@H]1Oc2ccc(NC(=O)C3CC3)cc2C(=O)N([C@H](C)CO)C[C@@H]1C,-1.19%,
COc1ccc(C(=O)NCc2nnc(SCCOc3ccccc3)n2C)cc1,-7.93%,
O=C(c1cc(-c2ccc(F)cc2)on1)N1CCN(c2ccc(F)cc2)CC1,1.19%,
O=C(Nc1ccccc1N1CCN(C(=O)c2ccccc2)CC1)c1ccc2c(c1)OCO2,-0.629%,
CCCCCCSc1ccc([C@@H]2[C@H]3C(=O)N(CC)C(=O)[C@H]3[C@]3(C(=O)OC)CCCCN23)cc1,1.28%,
O=C(O)Cc1ccc(NC(=O)Nc2cccc3ccccc23)cc1,-0.0328%,
Cc1ccc(C(=O)NC2CCCC(C)C2C)cc1S(=O)(=O)N1CCCCC1 (configuration not stated),,18.3 µM (active)
Cc1ccc(N/C=C/C(=O)c2ccccc2)cc1C,,0.92 µM (active)
O=C(NCC#CCSc1nnc(-c2cccc3ccccc23)o1)c1cccs1,-0.584%,
COc1ccc(C(=O)NCc2ccccc2C)cc1S(=O)(=O)NC1CCCC1,1.93%,
CC(C)NC(=O)Nc1cccc2c1O[C@H](CN(C)S(=O)(=O)c1cccs1)[C@@H](C)CN([C@H](C)CO)C2=O,-0.978%,
Cc1cc(C(=O)COC(=O)C2CC2)c(C)n1-c1ccc(F)cc1,,2.59 µM (active)
CC(Sc1nncn1C)C(=O)NCCC1=CCCCC1 (configuration not stated),-0.535%,

Compound,"activity change, positive = activation",Potency
CCc1nc(Nc2ccc(NC(C)=O)cc2)c2oc3ccccc3c2n1,-0.226%,
Cc1ccc(-c2noc(CSc3nnc(-c4ccccc4)n3C)n2)cc1,-5.8%,
CC1(C)C(c2cccs2)=[N+]([O-])C2(CCCCC2=O)N1O (configuration not stated),-5.57%,
O=C(Nc1ccccc1)Nc1ccc(C(F)(F)F)cn1,8.04%,
COc1ccc(-n2nnnc2-c2nc3ccccc3s2)cc1,,1.46 µM (active)
CCOC(=O)C1=C(C)N(C[C@@H]2CC[C@@H](Cc3ccc(-c4ccccc4)cc3)O2)C(=O)NC1c1ccc([N+](=O)[O-])cc1 (some centres not stated),-1.18%,
C[C@H](CO)N1C[C@H](C)[C@@H](CN(C)S(=O)(=O)c2ccc(F)cc2)Oc2ccc(NC(=O)CCC(F)(F)F)cc2C1=O,-1.82%,
O=C1CC2(CCCC2)C(=O)N1CN1CCN(S(=O)(=O)c2ccc(F)cc2F)CC1,-1.8%,
O=C(NC(=O)c1ccccc1)Nc1ccccc1O,,1.83 µM (active)
O=C(Nc1ccon1)c1sc2ccccc2c1Cl,,13 µM (active)
O=c1c2ccccc2nc(N/N=C/c2ccccc2)n1O,3.16%,
O=C(N[C@@H]1C/C=C\C[C@@H](CC(=O)N(CCO)Cc2ccccc2)C(=O)N[C@H](Cc2ccccc2)COC1=O)OCC1c2ccccc2-c2ccccc21,-0.759%,
CCOC(=O)c1cc2cc(C)ccc2[nH]1,,20.6 µM (active)
CN(Cc1cnccn1)C(=O)c1cc(COc2cccc(C(F)(F)F)c2)on1,4.54%,
COc1ccc(-c2nnc3ccc(SCc4ccccc4)nn23)cc1,-0.849%,
CC(C)CNS(=O)(=O)c1ccc(C(=O)Nc2ccc3c(c2)OCO3)cc1,4.37%,
CCN(CC)c1ccc(/C=N/NC(=O)CNC(=O)c2cccnc2)cc1,2.7%,
C=C(C)CSc1nnc(-c2ccc(C)cc2)n1N,,10 µM (active)
COc1ccc(Br)cc1CN(C)C(=O)C1CC(=O)N(C2CCCC2)C1 (configuration not stated),-1.91%,
Cc1nnc(NC(=O)c2ccc3nccnc3c2)s1,15.1%,
